Laboratory results published in PubChem BioAssay AID1347075 (National Center for Advancing Translational Sciences (NCATS), 2019).
Among all 400,000 compounds or so, about 5,500 (1.4%) were called active. Where a call stands in place of a potency, no number is given. Not shown: some 9% with an inconclusive outcome. This is one part of a sample in which actives are shown more often than they occur. Calls follow the shape of the dose curve; as a rule, active = well fitted cell-killing curve with a large enough effect; inconclusive = small, poorly fitted or top-dose-only effect, or effect the other way; inactive = flat fitted curve, though single readings scatter.

Experiment: qHTS assay for MDR1-selective chemotherapeutics: Primary screen using the parental adenocarcinoma cell KB-3-1; also: nearly all actives have a fitted effect of over 60% in size
Conditions: KB-3-1 viability, CellTiter-Glo ATP luminescence, 72 h; series mostly up to 46.1 µM
In short: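 Luminescent ATP read-out (CellTiter-Glo) measures survival of drug-naive KB-3-1 cells after 72 h compound exposure at 37 °C. Titration series was screened from lowest to highest concentration, with DMSO vehicle plates as background controls.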
Potency is read from the fitted curve at half-maximal effect.

SMILES	Potency
NC(=O)C1CCN(c2cc(-c3ccc4c(c3)OCCCO4)ncn2)CC1	inactive
Cc1nnc2n1N=C(c1ccc3c(c1)NC(=O)CO3)CS2	inactive
Cc1nn(C(C)C(=O)NCCc2ccccc2)c(=O)c2c1sc1ccccc12 (stereo not drawn)	inactive
COc1ccccc1CNC(=O)C(Cc1ccccc1)NS(=O)(=O)c1ccc2c(c1)oc(=O)n2C (stereo not drawn)	inactive
CC1(C)CCSC(/C=C/c2ccccc2)=N1	14.6 µM (active)
CN(C)C1=C2C=CC=CC2/C(=C2/C=Cc3ccccc32)C=C1 (stereo not drawn)	inactive
CC(C)(C)NC(=O)CSc1nc(-c2ccc(F)cc2)cc(C(F)(F)F)n1	inactive
Cc1cccnc1NC(=O)c1cccc(S(=O)(=O)N2CCN(c3ccc(F)cc3)CC2)c1	20.6 µM (active)
CS(=O)(=O)N(CC(=O)NCc1ccco1)c1ccc2c(c1)OCO2	inactive
OCCNc1ncnc2oc(-c3ccco3)c(-c3ccco3)c12	inactive
O=C(Nc1ccc2ccccc2c1)Nc1nnc(-c2ccc(O)cc2)s1	inactive
CNc1ccc(-c2nc(-c3ccccc3C)no2)cc1[N+](=O)[O-]	inactive
C=CCn1c(SCC(=O)NCCCO)nc2sc3c(c2c1=O)CCC3	inactive
COc1ccc(-c2cc(NC(C)=O)c3ncc(-c4cc(OC)c(OC)c(OC)c4)n3c2)cn1	5.8 µM (active)
CCOc1ccc(NC(=O)Cn2c(C)ccc(C#N)c2=O)cc1	inactive
CCOC(=O)c1cccc(NC(=O)CCOc2ccccc2)c1	inactive
Cn1c(=O)c2c(ncn2CCc2ccccc2)n(C)c1=O	inactive
O=C(NCc1ccccc1)C1CCN(S(=O)(=O)c2ccc3[nH]c(=O)ccc3c2)CC1	inactive
COC(=O)c1cc(OCC(=O)NC2CCCc3ccccc32)cc(C(=O)OC)c1 (stereo not drawn)	inactive
Cc1ccc2cccc(NC(=O)C(C)Oc3ccc(C)c(C)c3)c2n1 (stereo not drawn)	inactive
COc1ccc(OC)c(NC(=O)Cn2c(=O)n(Cc3ccccc3)c(=O)c3ccccc32)c1	inactive

SMILES	Potency
C=CCSC1=C(C#N)C(c2cc(Br)c(O)c(OC)c2)CC(=O)N1 (stereo not drawn)	inactive
Cc1ccc(C)c(S(=O)(=O)n2nc(C)c(S(=O)(=O)N3CCC(C)CC3)c2C)c1	inactive
CCN(CCCNC(=O)c1c(C)oc2ncn(CC(C)C)c(=O)c12)Cc1ccccc1	inactive
O=[N+]([O-])c1cc(Br)c(O)c(/C=N/Nc2nc3ccccc3s2)c1	23.1 µM (active)
COc1cc(NC(=O)c2nn(-c3ccc(C)cc3)c(=O)c3c2c2ccccc2n3C)cc(OC)c1OC	inactive
NC(N)=Nc1nc2ccc(Br)cc2c(=O)[nH]1	inactive
COc1ccccc1CNC(=O)CCn1c(=O)sc2ccccc21	inactive
COc1ccc2sc(-c3ccc(N(C)C)cc3)c(C#CCO)c2c1	16.4 µM (active)
OC(CBr)CN1CCCCC1 (stereo not drawn)	inactive
COc1ccc(CCNc2ncnc3c2cnn3-c2ccc(C)cc2)cc1	inactive
CCN(CC)C(=O)CSc1nnc(CNc2ccc(F)cc2)n1Cc1ccco1	inactive
Cc1nn(-c2ccccc2)c(Cl)c1/C=N/NC(=O)c1nn(C)cc1[N+](=O)[O-]	18.4 µM (active)
O=C(Cn1ncc(N2CCCC2)c(Br)c1=O)c1ccc(Cl)cc1	inactive
Fc1ccc(-c2csc(-c3ccc(C4SCCS4)cc3)n2)cc1F	inactive
COc1ccc(NC(=S)SC)cc1OC	inactive
CCCn1nc(C(=O)Nc2ccc3nc(C)sc3c2)c2ccccc2c1=O	inactive
O=S(=O)(NC1CC1)c1ccc(Cl)cc1	inactive
Cc1c(-c2nsc(NC(=O)c3cccc(Cl)c3)n2)nnn1-c1ccccc1C(F)(F)F	23.1 µM (active)
COc1ccc(CCNC(=O)c2ccc(-n3c(C)cc4c3CCCC4)cc2)cc1OC	inactive
CC1(C)C=Cc2c(ccc(C(=O)/C=C/c3ccccc3)c2O)O1	inactive
CCOC(=O)C1=C(CCc2ccccc2)NC(=O)NC1c1ccc2ccccc2c1 (stereo not drawn)	23.1 µM (active)

SMILES	Potency
COC(=O)C1C(=O)c2c([nH]c(C(=O)OCCSC)c2C)CC1C (stereo not drawn)	inactive
COc1cc(NC(=O)CCn2nc(C)cc2C)cc(OC)c1OC	inactive
Cc1c2cnn(-c3ccccc3)c(=O)c2c(C)n1C(C)C(=O)Nc1ccc(Br)cc1F (stereo not drawn)	inactive
C/C(=N\Nc1ccc(Cl)nn1)c1ccccc1O	14.6 µM (active)
CCC(=O)N1CCc2cc(CNC(=O)Nc3ccccc3Cl)ccc21	inactive
COc1ccccc1NC(=O)c1cc(N2C(=O)C3C4CCC(C4)C3C2=O)ccc1Cl (stereo not drawn)	inactive
O=C(NCC(c1ccc(Cl)cc1)N1CCOCC1)c1ccccc1F (stereo not drawn)	inactive
COc1ccc(CNC(=O)c2cc3c(=O)[nH]c4ccc(C)cc4c3s2)c(OC)c1	inactive
O=C(CSc1nnc(CNC(=O)c2ccccc2)n1-c1ccc(F)cc1)Nc1ccccc1F	inactive
CC1(C)CC(N2CCN(C(c3ccccc3)c3ccccc3)CC2)=CC(=[N+]2CCCCC2)C1	0.517 µM (active)
Cc1ccc(S(=O)(=O)N2CCN(C)CC2)cc1	inactive
CCN(CC)S(=O)(=O)c1cc(C(=O)Nc2cc(S(=O)(=O)N3CCOCC3)ccc2N2CCCC2)ccc1F	inactive
CCCn1ccc2c(OCC(=O)NCc3ccc(F)cc3)cccc2c1=O	inactive
COc1cccc2cc(-c3nc(Cl)c4c5c(sc4n3)CC(C)CC5)c(=O)oc12 (stereo not drawn)	inactive
Nc1ncnc2nnsc12	inactive
COC(=O)c1sccc1S(=O)(=O)N(CC(=O)Nc1ccc(C)c(F)c1)c1ccc(C)c(C)c1	inactive
NS(=O)(=O)c1ccc(NC(=O)C(=O)Nc2ccc3nc4n(c(=O)c3c2)CCCCC4)cc1	inactive
Cc1nn(-c2ccccc2)c(C)c1NC(=O)COc1ccc(Cl)cc1Cl	5.17 µM (active)
Cc1cc(O)c(C(c2ccccc2)N2CCN(c3ccccc3F)CC2)c(=O)n1Cc1ccco1 (stereo not drawn)	inactive
COc1ccc(Cn2c(=O)oc3ccccc32)cc1	inactive
O=C(Nc1cc(-c2nc3ccccc3o2)ccc1Cl)c1cc([N+](=O)[O-])ccc1N1CCOCC1	inactive
